Hits are enriched below; roughly 11% of the tested compounds scored in any of these assays.
AMA1 RON2 block: qHTS for Inhibitors of AMA1-RON; Towards Development of Antimalarial Drug Lead: Primary Screen; Plasmodium falciparum AMA1 (3D7) - RON2 peptide interaction; AlphaScreen AMA1-biotinylated RON2 peptide binding; Potency, µM (doses to about 58.2 µM), without a hit: at the top dose activity change, negative = inhibition, usual class: inhibitors; hit rate 0.2% among 360,000;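 note: 0% = vehicle wells and -100% = peptide control; nearly all actives have a fitted effect of over 45% in size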
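AMA1 (3D7) with his tag at 25 nM final met compounds first, then biotinylated RON2 peptide at 25 nM; detection used donor plus acceptor beads, 10 µg/mL apiece, read by AlphaScreen after 30 min at room temperature.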
AmpC inh detg: qHTS Inhibitors of AmpC Beta-Lactamase (assay with detergent); AID 485294, 2010; hit rate 0.041% among 370,000; AmpC hydrolysis of nitrocefin, absorbance 480 nm, 0.01% Triton; Potency, µM (series often up to 114 µM), inactives show at the highest dose activity change, negative = inhibition, most hits filed as inhibitors; P00811;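 note: 0% = no-compound wells and -100% = no-enzyme wells; nearly all actives have a fitted effect of over 25% in size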
Target sequence (P00811 whole entry, looked up): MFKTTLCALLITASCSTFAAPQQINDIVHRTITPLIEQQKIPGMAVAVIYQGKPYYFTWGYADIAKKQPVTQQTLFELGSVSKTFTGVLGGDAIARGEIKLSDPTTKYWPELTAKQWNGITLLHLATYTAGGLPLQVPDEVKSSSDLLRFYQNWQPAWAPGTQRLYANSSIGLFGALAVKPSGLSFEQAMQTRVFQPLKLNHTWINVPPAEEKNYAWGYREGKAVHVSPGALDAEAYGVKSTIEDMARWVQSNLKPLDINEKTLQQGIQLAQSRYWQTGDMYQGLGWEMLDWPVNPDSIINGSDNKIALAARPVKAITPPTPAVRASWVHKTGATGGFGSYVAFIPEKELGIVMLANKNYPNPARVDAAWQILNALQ
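20 mM phosphate pH 7.0 + 0.01% (detergent screen) or 0.0001% Triton X-100; 5.3 nM AmpC reagent; cpd preinc 15 min RT; nitrocefin (800 uM stock) to start; A480 q20 s × 4 min; Activity was normalised to no-enzyme and no-compound control wells.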
Pf growth 48h: Primary qHTS for delayed death inhibitors of the malarial parasite plastid, 48 hour incubation | P. falciparum luciferase growth in erythrocytes, 48 h | Potency, µM (series often up to 28.7 µM), inactives show top-dose activity change, negative = inhibition, most hits filed as inhibitors | hit rate 5.9% among 310,000 | AID 504832, 2011
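Compounds are pin-transferred into medium, infected erythrocytes (2% hematocrit, 0.1% parasitemia final) are added, and plates sit one parasite generation at 37 C in 5% CO2. Detection reagent is then added and luminescence measured.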
HCV inh: qHTS Assay for Inhibitors of Hepatitis C Virus (HCV). hit rate 3.4% among 340,000. Potency, µM (top dose mostly 41.8 µM), for the others: at the top dose activity change, negative = inhibition, actives largely listed as inhibitors. AID 651820, 2012. Huh7.5.1 HCVcc-Cre infection, luciferase reporter, 44 h
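Infectious HCV cell culture screen: compound-treated cells (1,000/well, pre-plated 4 h) are infected with HCVcc-Cre at roughly 0.5 moi and grown 44 h. Infection is quantified by luciferase signal after 15 min substrate incubation at room temperature.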
Pf growth 96h: Primary qHTS for delayed death inhibitors of the malarial parasite plastid, 96 hour incubation. P. falciparum luciferase reporter growth, 96 h. Potency, µM (series often up to 28.7 µM), without a hit: at the highest dose activity change, negative = inhibition, actives largely listed as inhibitors. hit rate 6.9% among 320,000. AID 504834, 2011
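Plates of compound plus infected erythrocytes (2% hematocrit, 0.05% parasitemia final) incubate 96 hours, 37 C, 5% CO2. Detection reagent added; reduced luminescence from the parasites' luciferase reporter flags inhibition.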
AmpC inh no detg: qHTS Inhibitors of AmpC Beta-Lactamase (assay without detergent); AmpC nitrocefin hydrolysis, absorbance 480 nm, 0.0001% Triton; hit rate 0.52% among 330,000; P00811; Potency, µM (top dose mostly 57.1 µM), for inactives: at the top dose activity change, negative = inhibition, actives largely listed as inhibitors;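 note: plate controls were no compound for no effect and no enzyme for full effect; nearly all actives have a fitted effect of over 20% in size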
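AmpC (5.3 nM in the dispensed reagent) in 20 mM phosphate pH 7.0 with 0.01% (detergent screen) or 0.0001% Triton X-100 was preincubated with compounds for 15 min at room temperature. Nitrocefin was then added from an 800 uM solution, and hydrolysis was followed at 480 nm.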
An asterisk follows results filed as active; ? = inconclusive; nt = not tested or not shown; [ ] = dose if it differs, or a comment. Calls come from the whole dose curve; as a rule, active = well fitted curve in the direction sought with a large enough effect; inconclusive = small, poorly fitted or top-dose-only effect, or another doubt; inactive = no such curve, though single readings can be large; an effect the other way counts as inactive or inconclusive. Unless noted, % is set by controls: 0 for no effect and ±100 for the full control effect; potency is the fitted concentration of half-maximal effect.

SMILES	AMA1 RON2 block	AmpC inh detg	Pf growth 48h	HCV inh	Pf growth 96h	AmpC inh no detg
CCN1CCN(C(c2cccs2)C(C)NC(=O)NC2CCCCC2)CC1 (configuration not stated)	-8%	?	0%	21%	22%	45µM*
Cn1c(=O)c(=O)n(C)c2cc(S(=O)(=O)N3CCN(c4ccccc4)CC3)ccc21	nt	2%	nt	nt	nt	nt
Cc1ccccc1C(=O)Nc1ccc(-c2nc3ccc(C(=O)c4ccccc4)cc3[nH]2)cc1	-4%	-4%	8.3µM*	11µM*	?	?
Cn1c(=O)oc2cc(S(=O)(=O)CCC(=O)N3CCN(c4cccc(Cl)c4)CC3)ccc21	nt	19%	nt	nt	nt	nt
COC(=O)c1ccc2c(c1)NC(=O)CS2	-24%	?	12µM*	-2%	-1%	-16%
CCOC(=O)c1c(S(=O)(=O)N2CCC(C(=O)Nc3ccc(F)cc3F)CC2)c(C)n(C)c1C	nt	8%	nt	nt	nt	nt
COc1cc2nc3c4ccccc4n(CC#N)c3nc2cc1OC	nt	?	8%	nt	23%	-19%
C=CCOc1ccccc1CN1CCCC(CCC(=O)N(C)CCc2ccccn2)C1 (configuration not stated)	5%	0%	-4%	3%	12µM*	-2%
COc1ccc(NC(=O)COCc2cc(-c3cccs3)on2)cc1	nt	-9%	nt	nt	nt	nt
O=C(N/N=C\c1cccs1)c1sccc1-n1cccc1	7%	1%	?	-26%	13µM*	-14%
N#Cc1ccc(CSc2nnc(-c3ccc(Br)cc3)o2)cc1	nt	-5%	nt	nt	nt	nt
COc1ccc(CCNC(=O)c2cnc3ccc(C)cn3c2=O)cc1OC	nt	18%	nt	nt	nt	nt
Cc1c(C#N)c2ccccc2n1CC(=O)N1CCCC1	12%	-12%	?	6%	21%	3%
COc1ccc(C)cc1NC(=O)C(=O)NNC(=O)c1ccco1	23%	3%	-3%	-13%	1.9µM*	?
O=C(Nc1nc(-c2ccc(S(=O)(=O)N3CCOCC3)cc2)cs1)c1ccccc1	-15%	0%	8.3µM*	7.9µM*	8.3µM*	8%
CCOC(=O)c1c(C)oc2nc(C)nc(NCCCN3CCN(c4ccc(F)cc4)CC3)c12	nt	4%	nt	nt	nt	nt
COc1ccc(-c2c(C#Cc3ccsc3)c3cc(-c4ccc(C(N)=O)cc4)ccc3n2C)cc1	-7%	nt	nt	7.1µM*	nt	-21%
C#CCOCCOCCOCCNc1nc(N2CCN(C(=O)CCCCCCCCCCNC(=O)Cn3cc(CCCCCN)nn3)CC2)nc(N2CCN(C(=O)CCCCCCCCCCNC(=O)[C@@H](CCSC)n3cc(CCO)nn3)CC2)n1	-2%	-1%	1.2µM*	-14%	1µM*	330%
CCOC(=O)[C@H]1[C@H]2COc3ccc(Cl)cc3[C@@H]2N2C(=O)CN(Cc3ccccc3)C(=O)[C@@]12C	-4%	5%	?	?	5.9µM*	189%
COc1cc(OC)c(NC(=O)c2c(C)nn(-c3ccc(C)cc3)c2-n2cccc2)cc1Cl	nt	-7%	nt	nt	nt	nt
Cc1cc(C)c(NC(=O)CCCCCNC2CCCCC2)c(C)c1	5%	-13%	4%	?	13µM*	-11%
O=[N+]([O-])c1cccc(NC(=S)NCCc2ccccc2)c1	-1%	-10%	?	13µM*	-33%	3%
O=C(Cn1c(=O)nc(-c2ccccc2F)c2cc(Cl)ccc21)NCCCc1ccccc1	nt	16%	nt	nt	nt	nt
COc1ccc(/C=N/NC(=O)Nc2cccc3nsnc23)cc1OC	17%	-10%	15%	5.6µM*	12%	?
Cc1ccc(C)n1-c1ccc(NC(=O)c2ccccc2)cc1	-2%	-3%	?	-14%	12µM*	-48%
SMILES	AMA1 RON2 block	AmpC inh detg	Pf growth 48h	HCV inh	Pf growth 96h	AmpC inh no detg
COc1ccc(NC(=O)CC2C(=O)N(c3ccc(C)cc3)C(=O)N2Cc2ccc(C)cc2)cc1 (configuration not stated)	nt	12%	nt	nt	nt	nt
Cc1oc2ncn(CC(C)C)c(=O)c2c1C(=O)NCCCN(Cc1ccccc1)C(C)C	nt	3%	nt	nt	nt	nt
COc1ccc(-c2cc(C(F)(F)F)nc(S(=O)(=O)CCCC(=O)Nc3cccc(O)c3)n2)cc1OC	-16%	1%	?	11µM*	-4%	-17%
COc1ccc(C2CC(c3cccs3)=NN2C(=O)CSc2nncn2C)cc1OC (configuration not stated)	1%	3%	1%	2%	8%	44%
CCOc1ccc(Cl)cc1CNCCCSc1nnnn1C	nt	21%	nt	nt	nt	nt
O=C(NC1(C(=O)NC2CCCCC2)CCCCC1)c1ccc2c(c1)OCO2	-16%	-10%	-4%	3%	29%	-18%
O=C1/C(=C/c2cccs2)SC(=S)N1CCC(=O)N1CCCCC1CCO (configuration not stated)	3%	-2%	?	-9%	12µM*	153%
Cc1ccc(NC(=O)Cn2cc(S(=O)(=O)c3ccc(C)cc3)c(=O)c3cc4c(cc32)OCO4)cc1	nt	2%	nt	nt	nt	nt
Cc1cccc(NC(=O)c2cc([N+](=O)[O-])ccc2NC2CCCCC2)c1	?	5%	8.3µM*	0%	?	-27%
O=C(CCCN1C(=O)c2cccnc2Oc2ccc(Cl)cc21)N1CCCCC1	-11%	-3%	?	0%	13µM*	38%
CCc1ccc(NCc2cc3ccc(OC)cc3n(CC(=O)Nc3ccc(C(C)C)cc3)c2=O)cc1	nt	2%	nt	nt	nt	nt
CCOC(=O)C1=CC[C@]2(C)c3c(c4ccccc4n3C)C(=O)C1N2C	6%	7%	13µM*	24%	?	-10%
COc1ccccc1C=NNC(=O)NN=Cc1ccccc1OC	55%	nt	nt	?	nt	nt
Cc1c(OCc2ccccc2)c(=O)ccn1Cc1ccc(F)cc1	3%	-1%	?	1.8µM*	2.3µM*	68%
O=C(N1CCCC1)C12CC3CC(CC(C3)C1)C2	1%	-5%	12µM*	-18%	-3%	-16%
Cc1ccc(S(=O)(=O)CCSC(=N)N)cc1	0%	-1%	-6%	10µM*	3%	-10%
COc1ccccc1OCCn1cc(/C=C(\C#N)C(=O)NCc2cccs2)c2ccccc21	9%	-5%	?	-14%	5%	-32%
Cc1ccc(S(=O)(=O)/N=C2/C=C(Sc3ncn[nH]3)C(=O)c3ccccc32)c(C)c1	nt	-18%	2.1µM*	?	-23%	25µM*
COc1ccc(/C=C\C(=O)NCc2ccc3[nH]c(C)cc3c2)cc1OC	-16%	-9%	-2%	2%	-28%	-15%

Source: PubChem (National Center for Advancing Translational Sciences (NCATS))
